22 compounds from PubChem BioAssay (EPA / NIEHS) can be followed below.

Experiment [1] deals with Nucleoli Translocation, AR (gene 367) (UniProt P10275). Briefly: UPITT_HCI_U2OS_AR_TIF2_Nucleoli_Antagonist: University of Pittsburgh U2OS Androgen Receptor-Transcriptional Intermediary Factor 2 (AR-TIF2) Antagonism High Content Imaging Assay for Nucleoli Translocation (AID 2283997; active = hit-call score of the fitted dose curve at least 0.9, where 1 is the maximum). The procedure, abridged: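 Compounds are added at 20 uM final concentration in 0.2% DMSO to U2OS cells carrying AR-RFP and TIF2-GFP fusions. Nucleolar AR-RFP fluorescence is then quantified by automated imaging. Antagonism is fitted positively against DHT baseline.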

Experiment [2] has the same target. The experiment is described as follows: UPITT_HCI_U2OS_AR_TIF2_Nucleoli_Agonist: University of Pittsburgh U2OS Androgen Receptor-Transcriptional Intermediary Factor 2 (AR-TIF2) Agonism High Content Imaging Assay for Nucleoli Translocation (AID 2283998; active = hit-call score of the fitted dose curve at least 0.9, where 1 is the maximum). The procedure, abridged:
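Red-tagged human androgen receptor co-expressed with GFP-tagged TIF2 serves as the binding reporter. Primary testing used 20 uM final (0.2% DMSO); follow-up dose response covered 0.195 to 50 uM final (0.5% DMSO).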

In experiment [3] the target is Ratio of Nucleoli Translocation and Cytoplasm, AR (gene 367) (UniProt P10275). The experiment is described as follows: UPITT_HCI_U2OS_AR_TIF2_Nucleoli_Cytoplasm_Ratio_Antagonist: University of Pittsburgh U2OS Androgen Receptor-Transcriptional Intermediary Factor 2 (AR-TIF2) Antagonism High Content Imaging Assay for Ratio of Nucleoli Translocation and Cytoplasm (AID 2283999; active = hit-call score of the fitted dose curve at least 0.9, where 1 is the maximum;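 note: antagonists lower the DHT-driven ratio of nucleolar to cytoplasmic red signal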). The essentials:
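Read-out is the ratio of nucleolar to cytoplasmic AR-RFP fluorescence, imaged by high-content microscopy in U2OS cells coexpressing TIF2-GFP. Single-point 20 uM screen, triplicate confirmation, then 0.195–50 uM dose response; activity referenced to DHT baseline.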

A short description of experiment [4]: CCTE_Shafer_MEA_acute_spike_number: CCTE's Neural Acute Assay for Total Number of Spikes, Shafer Lab (AID 2284008).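 For AC50: curve fitted for decrease in spike count so AC50 reflects inhibitors.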 The procedure, abridged:
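Cortical neurons from rat, matured to DIV 13 or 15 on microelectrode arrays, are recorded at 37 C before and during 40-min exposure to 0.03-40 uM compound. Wells need >/= 10 active electrodes.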

Experiment [5] in a line: CCTE_Shafer_MEA_acute_firing_rate_mean: CCTE's Neural Acute Assay for Mean Firing Rate, Shafer Lab (AID 2284009).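 Note: analyzed for loss of signal so actives lower firing rate relative to DMSO.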 The procedure, abridged: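 Rat cortical neuron cultures matured to DIV 13 or 15, equilibrated 20 min at 37 C, then recorded 40 min for baseline. Compound (0.03-40 uM) added and a further 40 min recorded; percent change in mean firing rate calculated per well.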

Experiment [6] in a line: CCTE_Harrill_HTTr_Viability_MCF7: CCTE's 6-hour Cell Viability Assessment for the High-Throughput Transcriptomics (HTTr) Platform, in MCF-7 cells cultured in DMEM + 10% fetal bovine serum, Harrill Lab (AID 2284010). The procedure, abridged: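 PI exclusion, high-content imaging; 8-pt dilution series, 6 h exposure; bidirectional fit vs DMSO (neg. ctrl/baseline); gain of signal = loss of membrane integrity.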

A short description of experiment [7]: CCTE_Harrill_HTTr_Apoptosis_MCF7: CCTE's 6-hour Apoptosis Assessment for the High-Throughput Transcriptomics (HTTr) Platform, in MCF-7 cells cultured in DMEM + 10% fetal bovine serum, Harrill Lab (AID 2284011). The essentials:
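Cells are dosed with test chemicals at eight concentrations and imaged 6 hours later for caspase-3/7 activity using a green fluorogenic detection reagent. Activity is fitted in both directions against DMSO controls.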

A short description of experiment [8]: CCTE_Harrill_HTTr_CellCount_MCF7: CCTE's Cell Proliferation Assessment for the High-Throughput Transcriptomics (HTTr) Platform, Harrill Lab (AID 2284012; active = hit-call score of the fitted dose curve at least 0.9, where 1 is the maximum;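 note: count of Hoechst-stained nuclei per well by high-content imaging in MCF-7 cells; cells exposed to compound for six hours; intended direction is loss of nuclei count meaning fewer cells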). The procedure, abridged: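 Readout: Hoechst nuclear count by high-content imaging. MCF-7, 8-point dilution series, 6 h exposure. Bidirectional fit vs DMSO baseline.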
A short description of experiment [9]: CCTE_Shafer_MEA_acute_burst_number: CCTE's Neural Acute Assay for Single-Electrode Bursts, Shafer Lab (AID 2284013). The essentials:
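Percent change in single-electrode burst number per well, from 40-min recordings taken before and after adding compound (0.03-40 uM) to primary rat cortical neurons on MEA plates at DIV 13 or 15, 37 C.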

The nature of experiment [10]: CCTE_Shafer_MEA_acute_burst_duration_mean: CCTE's Neural Acute Assay for Mean Burst Duration, Shafer Lab (AID 2284014).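 Note: hits are decreases in mean burst duration relative to DMSO controls.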 The essentials: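 Rat cortical cultures, DIV 13/15; 40 min baseline, then 40 min with compound (0.03-40 uM), 37 C. Spikes: 300-5000 Hz band-pass, 8x rms threshold. Read-out: % change in mean single-electrode burst duration, DMSO-referenced, loss direction.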

The nature of experiment [11]: CCTE_Shafer_MEA_acute_per_burst_spike_number_mean: CCTE's Neural Acute Assay for Average Number of Spikes Per Burst, Shafer Lab (AID 2284015).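 Note: hits are decreases in mean spikes per burst versus baseline.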 The essentials:
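Percent change in mean spikes per single-electrode burst is compared between a 40 min baseline and a 40 min recording with compound (0.03-40 uM). Cultures were rat cortical neurons on MEA plates at DIV 13 or 15, recorded at 37 C, with DMSO as the negative control.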

The nature of experiment [12]: CCTE_Shafer_MEA_acute_interburst_interval_mean: CCTE's Neural Acute Assay for Mean Interburst Interval, Shafer Lab (AID 2284016).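 Note: percent change of mean interburst interval versus each well's own pre-dose baseline; curves fitted for decrease in interburst interval relative to DMSO.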 The essentials:
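Percent change in mean single-electrode interburst interval was calculated per well from 40 min recordings before and after compound (0.03-40 uM). Recordings were made at 37 C on rat cortical cultures at DIV 13 or 15, with spikes detected at 8x rms threshold.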

Experiment [13] is described as follows: CCTE_Shafer_MEA_acute_burst_percentage_mean: CCTE's Neural Acute Assay for Percentage of Spikes in a Burst, Shafer Lab (AID 2284017).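 For AC50: curve fitted for loss of signal so potency reflects decreased burst percentage.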 The essentials: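 Well-level mean burst percentage from a 40-min recording after compound (0.03-40 uM) expressed as percent change from a 40-min baseline at 37C. Cultures: primary rat cortical neurons on MEA, dosed on DIV 13 or 15; fitted downward relative to DMSO.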

A short description of experiment [14]: CCTE_Simmons_MITO_inhib_resp_rate: CCTE's HepG2 Seahorse XF Respirometric Screening Assay at Inhibited Respiratory State [full ETC block], Simmons Lab (AID 2284006). The settings on record: actives raise or lower the signal. The procedure, abridged: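 OCR read-out in the inhibited phase following rotenone/antimycin A, after compound and FCCP injections, in HepG2 cells. Seven concentrations (125 nM to 100 uM final), three biological replicates, 6-min cycles over 72 min; DMSO baseline.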

The subject of another experiment is DIO1 (gene 1733). The experiment is described as follows: CCTE_GLTED_hDIO1: CCTE's human Deiodinase 1 (DIO1) Inhibition Assay, Great Lakes Toxicology and Ecology Division (GLTED) Lab (AID 2283987; active = hit-call score of the fitted dose curve at least 0.9, where 1 is the maximum;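 note: isolated human DIO1 enzyme in a cell-free setup rather than cells; enzyme activity read as free iodide liberated from substrate via Sandell-Kolthoff colorimetry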). The essentials:
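Cell-free hDIO1 assay, triplicate plates. Absorbance of the Sandell-Kolthoff reaction reports enzyme-liberated iodide; iodinated chemicals or nitrite, iron and thiocyanate may interfere.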

Inconclusive results are not listed. Activity calls are given as the source filed them. Rule for the calls, unless noted: active = hit-call score of the fitted dose curve at least 0.9, where 1 is the maximum; inactive = score below 0.9.

Chain of Ratio of Nucleoli Translocation and Cytoplasm, AR (gene 367) (P10275 whole entry, looked up): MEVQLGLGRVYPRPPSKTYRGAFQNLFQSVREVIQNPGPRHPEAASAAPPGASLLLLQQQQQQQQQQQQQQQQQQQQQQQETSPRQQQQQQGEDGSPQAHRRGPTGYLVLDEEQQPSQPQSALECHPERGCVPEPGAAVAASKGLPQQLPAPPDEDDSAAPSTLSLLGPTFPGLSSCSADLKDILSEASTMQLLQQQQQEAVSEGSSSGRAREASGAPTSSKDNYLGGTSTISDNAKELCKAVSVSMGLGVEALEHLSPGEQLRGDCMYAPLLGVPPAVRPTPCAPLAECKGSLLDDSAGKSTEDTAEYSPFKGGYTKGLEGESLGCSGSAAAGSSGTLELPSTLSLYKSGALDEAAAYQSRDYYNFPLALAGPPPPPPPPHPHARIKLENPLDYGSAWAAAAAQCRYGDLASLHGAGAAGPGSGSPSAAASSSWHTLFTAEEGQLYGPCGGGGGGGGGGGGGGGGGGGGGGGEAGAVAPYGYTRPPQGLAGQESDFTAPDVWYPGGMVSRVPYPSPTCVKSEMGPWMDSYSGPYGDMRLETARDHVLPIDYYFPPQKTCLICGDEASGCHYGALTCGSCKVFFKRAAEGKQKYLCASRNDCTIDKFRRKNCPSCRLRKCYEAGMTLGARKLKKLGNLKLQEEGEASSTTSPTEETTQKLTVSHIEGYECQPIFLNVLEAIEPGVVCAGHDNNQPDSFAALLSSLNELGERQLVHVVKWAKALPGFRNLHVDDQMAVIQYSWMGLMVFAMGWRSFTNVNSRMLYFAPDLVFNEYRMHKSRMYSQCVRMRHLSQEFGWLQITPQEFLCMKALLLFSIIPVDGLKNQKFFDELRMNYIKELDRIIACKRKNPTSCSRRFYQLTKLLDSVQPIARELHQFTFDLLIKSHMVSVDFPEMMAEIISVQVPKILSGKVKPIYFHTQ
Chain of Nucleoli Translocation, AR (gene 367) (P10275 whole entry, looked up, the tested form may be a part): as the sequence (P10275 whole entry, looked up) above

A word on the AC50: it is the concentration giving half of the maximal activity seen. `COc1cc(C(=O)NC2CCN(C)CC2)ccc1Nc1ncc2c(n1)N(C1CCCC1)CC(F)(F)C(=O)N2C`: the call in [1], in [3], in experiment [6], in experiment [7], in [8] and in experiment [9] was inactive. The half-maximal activity concentration (AC50) in experiment [2] was 46.5 µM (active); in [4] it was 7.05 µM (active); in experiment [5] it was 7.05 µM (active); in experiment [10], 1.85 µM (active); in [11], 29.9 µM (active); in [12] it was 3.83 µM (active). Moreover, the concentration at half-maximal activity (AC50) in [13] is 15 µM (active).
In the case of `Cc1c2ccccc2c(C)c2c1ccc1ccccc12`, the AC50 in experiment [1] is 50 µM (active); in [4] it was 20 µM (active); in experiment [5], 20 µM (active); in experiment [12], 7.49 µM (active); in experiment [13], 29.7 µM (active). For the same compound, the compound was classed as inactive in [2], in experiment [3], in [14], in experiment [6], in experiment [7] and in [8]. Moreover, the compound was called inactive in [9], in experiment [10] and in [11].
`O=C(Nc1ccc(Cl)cc1)Nc1ccc(Cl)c(Cl)c1`: the AC50 in [1] was 5.24 µM (active). The outcome in experiment [3], in experiment [6] and in experiment [7] was inactive.
Regarding `Cc1occc1C(=O)Nc1ccc(C(=O)N2CCC(F)(F)/C(=C\C(=O)N3CCC(N4CCCCC4)CC3)c3ccccc32)cc1`, the result in [1], in [2], in [6], in [7] and in [8] was inactive.
For `CCCCCCCCN(C)CCCCCCCC`, the outcome in [1], in experiment [6] and in experiment [7] was inactive.
On to `CCCCCCCCCCCC[N+](C)(C)C`, for which the half-maximal activity concentration (AC50) with DIO1 (gene 1733) was 83.2 µM (active). In addition, the outcome in experiment [14], in experiment [6], in [7] and in [8] was inactive.
`CN(C)C(=O)C1(N2CCCCC2)CCN(CC[C@@]2(c3ccc(Cl)c(Cl)c3)CN(C(=O)c3ccccc3)CCO2)CC1`: the compound was classed as inactive in experiment [14], in experiment [6], in [7], in [8] and in [12]. For the same compound, the concentration at half-maximal activity (AC50) in [4] is 3.26 µM (active); in [5] it was 3.28 µM (active); in experiment [9] it was 2.11 µM (active); in experiment [10], 1.81 µM (active); in [11], 2.5 µM (active); in [13], 19.4 µM (active).
With `O=C(OCCCCCCOC(=O)c1ccccc1)c1ccccc1`, the result in experiment [6], in experiment [7] and in [8] was inactive.
`Clc1cc(Cl)c2c(c1)N=C1CCCCCN1C2`: the result in [6], in [7] and in [8] was inactive.
Turning to `c1ccc2n[nH]nc2c1`, the result in [4], in [5], in [9], in [10], in experiment [11] and in [12] was inactive. In experiment [13], the outcome was inactive.
For the compound `CC[C@H](NC(=O)c1cc(F)ccc1NS(=O)(=O)c1cccc2cccnc12)c1ccccc1`, the result in [6] and in [7] was inactive.
As for `Cc1cccc2ccccc12`, the outcome in [6], in experiment [7] and in experiment [8] was inactive.
With `O=CCCCC=O`, the result in experiment [6], in experiment [7] and in [8] was inactive.
For `CCN(Cc1cccc(S(=O)(=O)O)c1)c1ccc(C(=C2C=CC(=[N+](CC)Cc3cccc(S(=O)(=O)O)c3)C=C2)c2ccccc2S(=O)(=O)[O-])cc1`, the compound was called inactive in experiment [4], in experiment [5], in experiment [6], in experiment [7], in experiment [8] and in experiment [9]. Further, the compound was classed as inactive in experiment [10], in experiment [11], in experiment [12] and in experiment [13].
With `c1ccc2ccccc2c1`, the outcome in [6] and in experiment [7] was inactive.
As for `O=c1[nH]sc2ccccc12`, the AC50 in [4] is 0.0259 µM (active); in experiment [5], 0.0286 µM (active); in experiment [12], 34.3 µM (active); in experiment [13], 20 µM (active). The outcome in experiment [6], in experiment [7], in experiment [8], in experiment [9], in [10] and in experiment [11] was inactive.
For `CCO[Si](CCCNC(N)=O)(OCC)OCC`, the result in experiment [6] and in [7] was inactive.
Turning to `CC[C@@H]1C[C@H](N(Cc2cc(C(F)(F)F)cc(C(F)(F)F)c2)C(C)=O)c2cc(C(F)(F)F)ccc2N1C(=O)OC(C)C`, the call in [4], in experiment [5], in experiment [6], in experiment [7], in [9] and in experiment [11] was inactive. Moreover, the compound was classed as inactive in [12] and in [13]. Further, the half-maximal activity concentration (AC50) in experiment [10] is 4.21 µM (active).
As to `Cc1ccc2oc(CN(Cc3ccccc3)C(=O)Nc3c(F)cc(F)cc3F)c(-c3ccc(Cl)cc3)c2c1`, the outcome in experiment [6], in [7] and in experiment [8] was inactive.
With `CN1C(=O)CC[C@H]1c1cccnc1`, the compound was classed as inactive in experiment [4], in [5], in experiment [6], in experiment [7], in experiment [9] and in experiment [10]. In addition, the result in [11], in experiment [12] and in [13] was inactive.
Consider `CCCOC(=O)c1cc(O)c(O)c(O)c1`, for which the result in experiment [6], in experiment [7] and in experiment [8] was inactive.
Consider `CCCCCCCC[Si](OCC)(OCC)OCC`, for which the outcome in experiment [6], in [7] and in experiment [8] was inactive.
